tim10-1 inh – growth inhibitors of tim10-1 mutant yeast, primary screen, luminescence, uHTS; S. cerevisiae tim10-1 ts strain growth, BacTiter-Glo, 24 h; inhibition, % at 20 µM; 330,000 tested, 2.2% active;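 active means inhibition of at least 40%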;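 further: mutant grown at 25 °C; 0% = DMSO wells with yeast and 100% = wells holding no yeast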
PfHsp90 yeast 2 – growth inhibition of PfHsp90-expressing yeast, primary screen, antimalarial PfHsp90 inhibitor project, S. cerevisiae, BacTiter-Glo luminescence, single point, set 2; 310,000 tested, 0.32% active; inhibition, % at 9.4 µM; BacTiter-Glo ATP, 48 h; yeast lacking PDR1 and PDR3 efflux regulators;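 active means every replicate shows inhibition above about 80%, whatever the replicate mean, limit read from the data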;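 further: 0% = DMSO neutral controls and 100% = 20 µM radicicol positive controls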
tim23-1 inh – growth inhibitors of tim23-1 mutant yeast, primary screen, luminescence, uHTS; AID 463212, 2010; S. cerevisiae tim23-1 growth, BacTiter-Glo luminescence, 24 h; 330,000 tested, 1.3% active; inhibition, % at 20 µM;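 active means growth inhibition of the mutant yeast at or above 50%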;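 further: temperature-sensitive mutant grown at 25 °C; plate controls were DMSO-treated mutant yeast for no effect and medium wells lacking yeast for full effect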
NLRP3 yeast inh – NALP3 inflammasome inhibitors in reconstituted yeast, primary screen, luminescence, uHTS; 330,000 tested, 0.39% active; Yeast reconstituted NLRP3/ASC/caspase-1, beta-gal luminescence, 24 h; AID 2825, 2010; inhibition, % at 10 µM;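 active means inhibition of 50% or more; inactive means inhibition below 50%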;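 further: plate controls were induced DMSO wells for no effect and uninduced yeast grown without galactose for full effect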
NALP1 inh – NALP1 inflammasome inhibitors in reconstituted yeast, colorimetric, S. cerevisiae, triplicate retest; inhibition, % at 10 µM; S. cerevisiae NALP1/ASC/caspase-1 growth, X-gal OD620, 72 h; 280,000 tested, 0.61% active; in the data active means inhibition mostly above about 24%, no sharp cut-off; inactive means mostly below about 32%
TIM10 inh – growth inhibitors of isogenic TIM10 control yeast, primary screen, counter-screen for tim10-1 yeast inhibitor project, luminescence, uHTS | S. cerevisiae TIM10 strain growth, BacTiter-Glo luminescence, 24 h | inhibition, % at 10 µM | 330,000 tested, 1.4% active;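 active means inhibition of 40% or more at the single tested concentration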;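 further: wild-type TIM10 isogenic control strain grown at permissive 25 °C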
tim10-1 conf – growth inhibitors of tim10-1 mutant yeast, confirmation, single concentration, luminescence, S. cerevisiae; shares compounds with tim10-1 inh; S. cerevisiae tim10-1 ts strain growth, BacTiter-Glo, 24 h; inhibition, % at 20 µM; 7,400 tested, 56% active; AID 463213, 2010;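 active means inhibition of yeast growth at or above a set limit in either of two repeat tests at 20 µM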;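 further: tim10-1 mutant grown at permissive 25 °C to find synthetic lethal compounds; 0% = DMSO yeast wells and 100% = medium wells without yeast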
tim10 confirm – growth inhibitors of wild-type TIM10 yeast, confirmation, counter-screen for tim10-1 synthetic lethality project, single concentration, luminescence, S. cerevisiae; S. cerevisiae tim10 strain growth, BacTiter-Glo luminescence, 24 h; inhibition, % at 10 µM; AID 463215, 2010; shares compounds with TIM10 inh; 4,600 tested, 63% active;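 active means inhibition of yeast growth at or above a set limit in either of two replicates at 10 µM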;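 further: this counterscreen used the strain with wild-type TIM10; 0% = yeast with DMSO and 100% = medium wells lacking yeast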
Numbers without * were called inactive; · = no result given. Most compounds without a hit are left out; they make up all but 4.1% or so of the library.

SMILES	tim10-1 inh	PfHsp90 yeast 2	tim23-1 inh	NLRP3 yeast inh	NALP1 inh	TIM10 inh	tim10-1 conf	tim10 confirm
CCNC(=S)Nc1ccc(OCc2nc3ccccc3s2)cc1	17	5	30	22	-1	22	·	·
COc1ccc(C(=O)/C=C\c2ccc(NC(=O)c3cccs3)cc2)cc1	43*	11	20	0	13	48*	31*	40*
O=C1OCC(CO)(CO)N=C1NNc1ccc(Cl)c(Cl)c1	49*	101*	8	38	21	42*	-4	41*
COc1cc(NC(=O)c2ccc([N+](=O)[O-])o2)ccc1NC(=O)c1ccco1	46*	11	46	22	6	47*	45*	60*
O=C1C2C(c3ccccc3)=NN(c3ccccc3)C2C(=O)N1c1ccccc1 (centres undefined)	59*	2	48	4	24	59*	49*	-19
COc1cccc(NC(=O)COc2ccc3c(c2)CCC3)c1	-35	1	18	28	20	9	·	·
COc1ccc(CN(C)C(=O)Cn2cnc3c(OCc4ccccc4)ncnc32)cc1OC	-6	-7	-1	3	·	0	·	·
O=S(=O)(CCN(CCS(=O)(=O)C(F)(F)F)CC1CCCO1)C(F)(F)F (centres undefined)	50*	-15	35	18	-26	45*	41*	26
Clc1ccc2c(N/N=C/c3cccnc3)ccnc2c1	51*	-10	40	25	8	71*	57*	79*
CNc1cc(CSC)nc(SCc2ccc(Cl)cc2Cl)n1	49*	-15	48	41	33*	44*	41*	37*
CCOC(=O)Nc1sc(C)nc1-c1ccccc1	-21	0	0	-7	-43	-7	·	·
Cc1ccc(-n2cccc2C(=S)N=P(N(C)C)(N(C)C)N(C)C)cc1	41*	4	26	42	6	46*	26	14
Cc1ccc(NC(=O)CN(CCc2ccccc2)S(C)(=O)=O)cc1	9	3	12	14	13	11	·	·
CCOC(=O)/C=C/C(=O)OCC(=O)Nc1cccc(Br)c1	47*	21	39	-3	-6	51*	33*	29*
Cc1cc(Cl)ccc1OCC(=O)Nc1nc(-c2cccs2)cs1	49*	-24	22	14	-2	43*	41*	-16
COc1ccc(-c2nnc(OC)c3ccccc23)cc1	22	-1	41	39	18	-14	·	·
Cc1nc(-c2ccc(S(=O)(=O)Nc3ccc(S(N)(=O)=O)cc3)cc2)co1	-3	6	-22	12	19	-1	·	·
CCOc1ccc2[nH]c(C)c(CN3CCCCCC3)c(=O)c2c1	8	-13	-3	9	6	6	·	·
O=C(O)c1cc(S(=O)(=O)N2CCOCC2)c[nH]1	-10	-12	2	2	·	-4	·	·
NS(=O)(=O)c1cccc(NC(=O)COC(=O)CCc2ccccc2)c1	6	8	4	1	-3	-8	·	·
CCOc1ccccc1NC(=O)CCCNC(=O)Cn1cnc2sc(C)c(C)c2c1=O	-32	-6	0	12	2	6	·	·
O=C(/C=C/c1cccs1)c1cc(F)ccc1OC(=O)N1CCOCC1	53*	-11	47	3	·	54*	55*	-26
CCOC(=O)c1c(N2C(=O)C=CC2=O)sc(C)c1C	47*	154*	20	5	53*	77*	44*	72*
CCOc1ccccc1N=C1SCC(C)N1C(=O)C1CCN(c2ncnc3sc(C)c(C)c23)CC1 (centres undefined)	·	5	·	·	·	·	·	·
Cc1c(O)cc2n(c1=O)-c1ccc(Cl)cc1C2(C)C	22	9	24	1	8	26	·	·
SMILES	tim10-1 inh	PfHsp90 yeast 2	tim23-1 inh	NLRP3 yeast inh	NALP1 inh	TIM10 inh	tim10-1 conf	tim10 confirm
COc1ccc(NC(=O)CCNC(=O)Cn2ccc3ccccc3c2=O)cc1Cl	-16	-7	2	-2	-4	6	·	·
O=C(Nc1nc(-c2ccc3c(c2)OCCO3)cs1)C1CCCC1	-4	-19	32	25	-20	12	·	·
CCCN(CCC)C(=S)NC(=O)c1ccc(-c2ccccc2)cc1	42*	-25	32	38	22	44*	16	42*
O=C(Cn1cnc2c(nnn2Cc2ccccc2F)c1=O)N1CCN(c2ccccc2)CC1	-42	12	-11	14	7	-20	·	·
COc1ccccc1Cn1c(=O)c2ccccc2n2c(Sc3ncnc4sccc34)nnc12	43*	0	45	-7	13	45*	34*	30
Cc1ccc(-c2cc([C@H]3[C@H]4C=CC[C@@H](C)[C@@H]4C(=O)N3Cc3ccccc3)ccc2F)cc1	18	-25	-5	18	18	-9	·	·
COc1ccc(/C=C/C(=O)c2ccc3c(c2)OCCO3)cc1[N+](=O)[O-]	43*	21	21	17	6	44*	28	40*
c1nc(CCO[C@H]2CCCCO2)cc2cc3c(cc12)OCO3	10	38	23	31	·	4	·	·
O=C1OC(c2ccccc2)=N/C1=C/c1cccc(OC(=O)c2cccs2)c1	48*	25	9	23	·	51*	25	0
COc1ccc2c(C)nc(Nc3nc(C)c(C)c(=O)[nH]3)nc2c1	71*	-9	49	13	6	66*	61*	50*
COc1ccc(N2CC(C(=O)Nc3nc4ccc(OC)cc4s3)CC2=O)cc1 (centres undefined)	33	4	34	15	6	-5	·	·
O=C(Nc1cccc([N+](=O)[O-])c1)N1CCCc2ccccc21	16	-21	15	21	4	-12	·	·
O=C(COc1cccc(C(F)(F)F)c1)Nc1ccc(S(=O)(=O)N2CCCCC2)cc1	43*	-6	33	19	·	45*	49*	59*
Nc1nc(Nc2cccc(F)c2)nc2ccccc12	35	36	29	15	14	40	·	30
C[C@@H](c1ccccc1)N1C[C@H]2CCCN2c2cc(Br)ccc2S1(=O)=O	27	-20	47	·	·	8	·	·
